Measurements from PubChem BioAssay.
Unmarked numbers belong to inactive results.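 How the source made its calls: active means viability increase at or above a cutoff of the median across tested compounds plus 3 SD (cut at about 8.5% in these data, passing the limit was not always enough); inconclusive means some gains above the cutoff, reason not given; inactive means the rest.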

assay: doxorubicin toxicity protection in MRP-1 cells – H69AR cells, CellTiter-Glo, duplicate, MRP-1 activator project, pilot screen (AID 807); settings: H69AR viability with doxorubicin, CellTiter-Glo luminescence; at 10 µM; stronger effect = higher value;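 further: compound pretreatment 18-22 h then 72 h combined with doxorubicin; 0% = doxorubicin alone and 100% = vehicle without doxorubicin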

| SMILES | viability increase |
| --- | --- |
| COc1ccc2cc(CCNC(=O)c3c(-c4ccccc4Cl)noc3C)c(=O)[nH]c2c1 | -3.23% |
| CCOc1ccc(S(=O)(=O)N2CCN(S(=O)(=O)c3ccc(OCC)cc3)C(C)C2)cc1 (centres undefined) | -5.22% |
| Cc1occc1-c1nnc(SCCCC(=O)c2ccc(F)cc2)n1C | 0.66% |
| Cc1ccc(CCN2CC(C(=O)NCc3cccnc3)CC2=O)cc1 (centres undefined) | -0.64% |
| COc1ccccc1OCC(=O)Nc1ccc(S(=O)(=O)N2CCCCCC2)cc1 | 0.4% |
| CCN(c1ccccc1)S(=O)(=O)c1ccc(N)cc1 | -1.02% |
| CCOc1cccc(C(=O)Nc2nnc(-c3ccco3)s2)c1 | -0.2% |
| c1ccc2c(c1)CCCN2c1nc2ccccc2n2cnnc12 | -6.44% |
| O=C(CN1CCN(c2ccccc2F)CC1)c1ccc2cc[nH]c2c1 | -4.1% |
| Cc1cccc(OCc2nnc(SCC(=O)NCCc3ccccc3)o2)c1 | -1.67% |
| C=C(C)c1cccc(C(C)(C)NC(=O)N2CCN(c3ccccn3)CC2)c1 | -0.48% |
| Cc1ccc(S(=O)(=O)NCc2ccco2)cc1C | -3.83% |
| COc1ccc(C(=O)NCC(c2cccnc2)N2CCN(c3ccccc3)CC2)cc1OC (centres undefined) | -2.1% |
| O=C(Cn1ncc2c1-c1ccccc1OC2)Nc1ccc(S(=O)(=O)N2CCCCC2)cc1 | -2.69% |
| CC1CCCN(c2ncnc3c2cnn3-c2ccc(Cl)cc2)C1 (centres undefined) | 0.48% |
| CCOC(=O)N1CCC(NC(=O)C2CCCCN2S(=O)(=O)c2ccc(F)cc2)CC1 (centres undefined) | -3.71% |
| CC1NC(=O)NC1CCCCC(=O)O (centres undefined) | 1.3% |
| CCc1ccc(NC(=O)C2CC=CCC2C(=O)O)cc1 (centres undefined) | 0.72% |
| CCN(CCCNC(=O)Cn1cc2c(n1)CCCC2)c1cccc(C)c1 | -3.77% |
| O=C(NC1CCCCCCC1)C1CCC(CNc2c(N3CCCC3)c(=O)c2=O)CC1 (centres undefined) | 0.87% |

| SMILES | viability increase |
| --- | --- |
| CNC(=O)CN1C(=O)c2ccccc2S1(=O)=O | -0.6% |
| O=C(O)CCC(C(=O)O)n1c(O)c(C2=c3ccccc3=NC2=O)sc1=S (centres undefined) | -4.54% |
| CCOc1ccccc1NC(=O)C1CCN(S(=O)(=O)c2ccc(OC)c(OC)c2)CC1 | -2.46% |
| Cc1cc(C)c(S(=O)(=O)Nc2nnc(C)s2)c(C)c1 | 3.99% |
| Cc1ccc(C(c2sc3nc(C)nn3c2O)N2CCN(CCO)CC2)cc1 (centres undefined) | -0.92% |
| CCN(CC)C(=O)c1sc(NC(=O)c2ccoc2C)c(C(=O)OC)c1C | -1.15% |
| Cc1oc2c(c1C(=O)NC(Cc1c[nH]c3ccccc13)C(=O)O)CCCC2 (centres undefined) | -3.61% |
| COc1cccc(C2NC(=O)NC(O)(C(F)(F)F)C2C(=O)c2cccnc2)c1OC (centres undefined) | 0.64% |
| Cc1noc(C)c1S(=O)(=O)N(CC(=O)Nc1ccc2c(c1)OCO2)c1ccc(C(C)C)cc1 | -3.69% |
| COc1ccc(C2CC(=O)N3CN(c4ccc(C)c(Cl)c4)CSC3=C2C#N)cc1 (centres undefined) | -5.36% |
| O=C(Cc1cccs1)N1CCN(c2ccccn2)CC1 | -0.45% |
| O=C(O)CC1C(=O)NCCN1CCCc1ccccc1 (centres undefined) | -0.23% |
| CCCCN(CC)CCNC(=O)Cn1cnc2sc(C)c(S(=O)(=O)N3CCOCC3)c2c1=O | -0.05% |
| CC1(C)C(C#N)=C(N)OC2=C1C(=O)CCC2 | -0.89% |
| CCc1nnc(NC(=O)c2ccc(S(=O)(=O)N3CCOCC3)cc2)s1 | -1.63% |
| Cc1ccnc(N2C(=O)c3ccccc3C2Nc2ccccc2Cl)c1 (centres undefined) | 2.73% |
| CCCCOC(=O)Nc1ccc(S(=O)(=O)Nc2cc(C)nc(C)n2)cc1 | -1.66% |
| O=C1Nc2cc(Cl)cnc2N2CCCC12 (centres undefined) | -0.67% |
| CCn1c(-c2ccccc2O)n[nH]c1=S | -0.52% |
